Among the data in PubChem BioAssay (EPA / NIEHS) are outcome and AC50 values, retold here.

In general, AC50 refers to the concentration at which the activity in the assay is half-maximal.

Details in all cases: mRNA level, 48 h; actives raise or lower the signal
Read-out in assay [1]: Glutathione S-Transferase (GSTA2), GSTA2 (gene 2939)
Put plainly: LTEA_HepaRG_GSTA2: Life Technologies and Expression Analysis (LTEA) Assay for Glutathione S-Transferase (GSTA2) using HepaRG (AID 2283497). The essentials: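 Differentiated human HepaRG cells were exposed in duplicate for 48 h in serum-free induction medium, 8 points from 100 uM top in half-log steps, 0.5% DMSO. GSTA2 mRNA was measured by TaqMan qRT-PCR, normalized to ACTB, GAPDH and POLR2A; bidirectional fit versus DMSO.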

Read-out in assay [2]: Glutamate-cysteine ligase catalytic (GCLC), GCLC (gene 2729)
The experiment in a line: LTEA_HepaRG_GCLC: Life Technologies and Expression Analysis (LTEA) Assay for Glutamate-cysteine ligase catalytic (GCLC) using HepaRG (AID 2283498). The essentials:
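Differentiated HepaRG cells exposed 48 h in serum-free induction medium, eight-point half-log series topping at 100 uM in 0.5% DMSO, duplicates. GCLC mRNA by qRT-PCR normalized to ACTB, GAPDH and POLR2A, fitted bidirectionally versus DMSO.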

Read-out in assay [3]: growth arrest and DNA damage 45 (GADD45G), GADD45G (gene 10912)
Put plainly: LTEA_HepaRG_GADD45G: Life Technologies and Expression Analysis (LTEA) Assay for growth arrest and DNA damage 45 (GADD45G) using HepaRG (AID 2283499). The essentials:
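Differentiated human HepaRG cells, 48 h post-plating, exposed 48 h in serum-free induction medium to 8 half-log concentrations (top 100 uM, 0.5% DMSO) in duplicate. GADD45G mRNA measured by Fluidigm TaqMan qRT-PCR, normalized to ACTB, GAPDH, POLR2A; bidirectional fit versus DMSO.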

Read-out in assay [4]: Glutamate-cysteine ligase regulatory (GCLM), GCLM (gene 2730)
Put plainly: LTEA_HepaRG_GCLM: Life Technologies and Expression Analysis (LTEA) Assay for Glutamate-cysteine ligase regulatory (GCLM) using HepaRG (AID 2283500). The essentials: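 Differentiated HepaRG cells exposed 48 h in serum-free induction medium to eight half-log concentrations up to 100 uM (0.5% DMSO). GCLM mRNA by TaqMan qRT-PCR, normalized to ACTB, GAPDH and POLR2A; bidirectional fit versus DMSO.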

Read-out in assay [5]: Glutathione S-transferase M3 (GSTM3), GSTM3 (gene 2947)
Put plainly: LTEA_HepaRG_GSTM3: Life Technologies and Expression Analysis (LTEA) Assay for Glutathione S-transferase M3 (GSTM3) using HepaRG (AID 2283501). The essentials:
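Differentiated human HepaRG cells were exposed in duplicate for 48 h in serum-free induction medium, 8 points from 100 uM top in half-log steps, 0.5% DMSO. GSTM3 mRNA was measured by TaqMan qRT-PCR, normalized to ACTB, GAPDH and POLR2A; bidirectional fit versus DMSO.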

Read-out in assay [6]: Heat shock 70 kDa protein 1 (HSPA1A), gene 3303
The experiment in a line: LTEA_HepaRG_HSPA1A: Life Technologies and Expression Analysis (LTEA) Assay for Heat shock 70 kDa protein 1 (HSPA1A) using HepaRG (AID 2283502). The essentials: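 Human HepaRG cells in serum-free induction medium were exposed in duplicate for 48 h to 8 half-log concentrations, highest 100 uM, in 0.5% DMSO. HSPA1A mRNA read by TaqMan qRT-PCR, normalized to ACTB, GAPDH, POLR2A, fitted bidirectionally against DMSO.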

Read-out in assay [7]: Hypoxia-inducible factor 1-alpha (Homo sapiens) (UniProt Q16665)
Put plainly: LTEA_HepaRG_HIF1A: Life Technologies and Expression Analysis (LTEA) Assay for Hypoxia-inducible factor 1 (HIF1A) Trancription factor using HepaRG (AID 2283503). The essentials: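 Differentiated HepaRG cells in serum-free induction medium exposed 48 h, in duplicate, to 8-point half-log series from 100 uM in 0.5% DMSO. HIF1A mRNA measured by TaqMan qRT-PCR, normalized to ACTB/GAPDH/POLR2A, fitted bidirectionally versus DMSO.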

Read-out in assay [8]: 3-Hydroxy-3-Methylglutaryl-CoA Synthase 2 (HMGCS2), HMGCS2 (gene 3158)
Put plainly: LTEA_HepaRG_HMGCS2: Life Technologies and Expression Analysis (LTEA) Assay for 3-Hydroxy-3-Methylglutaryl-CoA Synthase 2 (HMGCS2) using HepaRG (AID 2283504). The essentials: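 Human HepaRG cells in serum-free induction medium were exposed in duplicate for 48 h to 8-point half-log series from 100 uM top in 0.5% DMSO. HMGCS2 mRNA measured by TaqMan qRT-PCR, normalised to ACTB, GAPDH, POLR2A; bidirectional fit versus DMSO.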

Read-out in a further assay: HGF (gene 3082)
The experiment in a line: LTEA_HepaRG_HGF: Life Technologies and Expression Analysis (LTEA) Assay for Hepatocyte Growth Facto (HGF) using HepaRG (AID 2283505). The essentials:
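Differentiated HepaRG cells in serum-free induction medium exposed 48 h in duplicate, 8 half-log concentrations from 100 uM in 0.5% DMSO. HGF mRNA by qRT-PCR, normalised to ACTB, GAPDH, POLR2A; bidirectional fitting.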

Read-out in assay [9]: Insulin Like Growth Factor 1 (IGF1), IGF1 (gene 3479)
The experiment in a line: LTEA_HepaRG_IGF1: Life Technologies and Expression Analysis (LTEA) Assay for Insulin Like Growth Factor 1 (IGF1) using HepaRG (AID 2283506). Summed up: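 Differentiated HepaRG cells in serum-free induction medium, exposed 48 h in duplicate to 8 half-log concentrations up to 100 uM in 0.5% DMSO. IGF1 mRNA by Fluidigm qRT-PCR, normalised to ACTB, GAPDH and POLR2A.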

Read-out in assay [10]: Intercellular Adhesion Molecule 1 (ICAM1), ICAM1 (gene 3383)
The experiment in a line: LTEA_HepaRG_ICAM1: Life Technologies and Expression Analysis (LTEA) Assay for Intercellular Adhesion Molecule 1 (ICAM1) using HepaRG (AID 2283507). The essentials: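 Differentiated human HepaRG cells in serum-free induction medium exposed 48 h in duplicate to 8 half-log concentrations (top 100 uM, 0.5% DMSO). ICAM1 mRNA quantified by TaqMan qRT-PCR, normalized to ACTB, GAPDH and POLR2A; bidirectional fitting versus DMSO.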

Read-out in assay [11]: Insulin-like growth factor-binding protein 1 (IGFBP1), IGFBP1 (gene 3484)
The experiment in a line: LTEA_HepaRG_IGFBP1: Life Technologies and Expression Analysis (LTEA) Assay for Insulin-like growth factor-binding protein 1 (IGFBP1) using HepaRG (AID 2283508). The essentials:
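HepaRG cells, plated 48 h then switched to serum-free induction medium, exposed in duplicate for 48 h to 8-point half-log series from 100 uM in 0.5% DMSO. mRNA measured by qRT-PCR, normalized to ACTB/GAPDH/POLR2A; bidirectional fit versus DMSO.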

Read-out in assay [12]: Interleukin 6 (IL6), IL6 (gene 3569)
Put plainly: LTEA_HepaRG_IL6: Life Technologies and Expression Analysis (LTEA) Assay for Interleukin 6 (IL6) using HepaRG (AID 2283509). The essentials: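 HepaRG cells exposed in duplicate for 48 h to eight half-log concentrations, top 100 uM, in 0.5% DMSO serum-free induction medium. mRNA measured by qRT-PCR, normalized to ACTB, GAPDH and POLR2A. Bidirectional fit versus DMSO.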

Read-out in assay [13]: Interleukin 6 Receptor (IL6R), IL6R (gene 3570)
Put plainly: LTEA_HepaRG_IL6R: Life Technologies and Expression Analysis (LTEA) Assay for Interleukin 6 Receptor (IL6R) using HepaRG (AID 2283510).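 For AC50: TaqMan qRT-PCR signal normalized to ACTB GAPDH and POLR2A housekeeping genes.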 Summed up:
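Differentiated HepaRG cells, plated 48 h, then exposed in duplicate for 48 h in serum-free induction medium to 8 half-log concentrations (top 100 uM, 0.5% DMSO). IL6R mRNA measured by TaqMan qRT-PCR, normalized to ACTB/GAPDH/POLR2A; bidirectional fit vs DMSO.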

Read-out in assay [14]: Potassium channel subfamily K member 1 (KCNK1), KCNK1 (gene 3775)
Put plainly: LTEA_HepaRG_KCNK1: Life Technologies and Expression Analysis (LTEA) Assay for Potassium channel subfamily K member 1 (KCNK1) using HepaRG (AID 2283511). The essentials:
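Differentiated HepaRG cells, 48 h exposure in serum-free induction medium with 0.5% DMSO; 8 concentrations, half-log from 100 uM, duplicate. KCNK1 mRNA by qRT-PCR, normalized to ACTB, GAPDH, POLR2A; bidirectional fit vs DMSO.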

Read-out in assay [15]: Keratin 19 (KRT19), KRT19 (gene 3880)
The experiment in a line: LTEA_HepaRG_KRT19: Life Technologies and Expression Analysis (LTEA) Assay for Keratin 19 (KRT19) using HepaRG (AID 2283512). Summed up: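 Differentiated HepaRG cells in serum-free induction medium, exposed 48 h in duplicate to 8 half-log concentrations up to 100 uM in 0.5% DMSO. KRT19 mRNA by qRT-PCR, normalized to ACTB, GAPDH, POLR2A; bidirectional fit vs DMSO.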

Read-out in assay [16]: JUN Transcription Factor, JUN (gene 3725)
Put plainly: LTEA_HepaRG_JUN: Life Technologies and Expression Analysis (LTEA) Assay for JUN Transcription Factor using HepaRG (AID 2283513). Summed up:
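HepaRG cells, 48 h post-plating, exposed 48 h in serum-free induction medium to 8-point half-log series (top 100 uM, 0.5% DMSO), duplicate; mRNA by qRT-PCR (TaqMan, Fluidigm), normalized to ACTB/GAPDH/POLR2A; bidirectional fit vs DMSO.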

Read-out in assay [17]: Lipase C (LIPC), LIPC (gene 3990)
Put plainly: LTEA_HepaRG_LIPC: Life Technologies and Expression Analysis (LTEA) Assay for Lipase C (LIPC) using HepaRG (AID 2283514). The essentials: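 HepaRG cells, 48 h after plating, treated in duplicate for 48 h in serum-free induction medium over 8 half-log concentrations from 100 uM, 0.5% DMSO. LIPC mRNA by TaqMan qRT-PCR normalized to ACTB/GAPDH/POLR2A; bidirectional fit versus DMSO.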

Read-out in assay [18]: Lipoprotein lipase (LPL), LPL (gene 4023)
The experiment in a line: LTEA_HepaRG_LPL: Life Technologies and Expression Analysis (LTEA) Assay for Lipoprotein lipase (LPL) using HepaRG (AID 2283515). Summed up: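 Differentiated HepaRG cells, plated 48 h, then exposed 48 h in serum-free induction medium to 8 concentrations (top 100 uM, half-log steps) in 0.5% DMSO, duplicate. LPL mRNA measured by qRT-PCR, normalized to ACTB, GAPDH and POLR2A.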

Read-out in assay [19]: MicroRNA 122 (MIR122), gene 406906
The experiment in a line: LTEA_HepaRG_MIR122: Life Technologies and Expression Analysis (LTEA) Assay for MicroRNA 122 (MIR122) using HepaRG (AID 2283516). Note: the transcript read is the microRNA miR-122. Summed up: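 Differentiated human HepaRG cells in serum-free induction medium exposed 48 h to 8 half-log concentrations from 100 uM in 0.5% DMSO, duplicate. MIR122 quantified by Fluidigm TaqMan qRT-PCR, normalised to ACTB, GAPDH, POLR2A; fold change fitted bidirectionally versus DMSO.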

Activity calls are given as the source filed them. Rule for the calls: active = hit-call score of the fitted dose curve at least 0.9, where 1 is the maximum; inactive = score below 0.9.

Hypoxia-inducible factor 1-alpha (Homo sapiens), sequence (Q16665 whole entry, looked up): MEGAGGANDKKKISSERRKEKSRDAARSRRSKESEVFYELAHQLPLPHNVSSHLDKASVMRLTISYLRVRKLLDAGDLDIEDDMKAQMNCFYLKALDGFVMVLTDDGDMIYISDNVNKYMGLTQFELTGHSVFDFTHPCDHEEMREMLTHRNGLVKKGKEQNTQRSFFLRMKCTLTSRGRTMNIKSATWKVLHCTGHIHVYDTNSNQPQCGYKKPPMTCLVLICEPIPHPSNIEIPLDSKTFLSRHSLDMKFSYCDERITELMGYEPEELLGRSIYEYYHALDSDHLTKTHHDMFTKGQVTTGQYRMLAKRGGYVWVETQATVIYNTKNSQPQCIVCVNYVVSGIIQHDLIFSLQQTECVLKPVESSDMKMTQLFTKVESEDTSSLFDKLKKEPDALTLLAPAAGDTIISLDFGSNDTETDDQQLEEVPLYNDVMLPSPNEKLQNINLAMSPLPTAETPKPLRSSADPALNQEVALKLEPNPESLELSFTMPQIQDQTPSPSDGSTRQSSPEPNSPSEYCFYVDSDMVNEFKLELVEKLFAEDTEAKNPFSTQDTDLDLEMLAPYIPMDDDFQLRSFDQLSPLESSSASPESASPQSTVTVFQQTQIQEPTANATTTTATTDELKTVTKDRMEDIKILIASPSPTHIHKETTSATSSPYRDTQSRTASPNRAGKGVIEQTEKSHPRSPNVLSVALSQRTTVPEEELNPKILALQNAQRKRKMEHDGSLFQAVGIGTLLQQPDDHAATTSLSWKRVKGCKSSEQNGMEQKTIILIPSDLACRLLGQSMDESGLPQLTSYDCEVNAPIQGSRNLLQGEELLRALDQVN

Consider `Cc1cccc([N+](=O)[O-])c1C`, for which the result in assay [1], in assay [2], in assay [3], in assay [4], in assay [5] and in [6] was inactive. Further, the outcome (in assay [7]; in assay [8]; with HGF (gene 3082); in assay [9]; in assay [10]; in [11]) was inactive. The outcome in [12], in assay [13], in assay [14], in [15], in assay [16] and in assay [17] was inactive. Besides, the call in assay [18] and in assay [19] was inactive.
As to `CC(C)(C)c1cc(O)c(C(C)(C)C)cc1O`, the half-maximal activity concentration (AC50) in [1] is 77.8 µM (active); in assay [5], 50 µM (active); in assay [7], 78.5 µM (active); in assay [8], 78.2 µM (active); in assay [9], 82.4 µM (active); in [11] it was 50 µM (active). The concentration at half-maximal activity (AC50) in assay [12] was 75.7 µM (active); in assay [13] it was 77.6 µM (active); in assay [15], 77.4 µM (active); in assay [17], 79.7 µM (active). Also, the call (in assay [2]; in [3]; in [4]; in assay [6]; with HGF (gene 3082); in assay [14]) was inactive. Also, the compound was called inactive in assay [16] and in assay [18].
For `Cc1ccc(Cl)cc1`, the compound was called inactive in assay [1], in assay [2], in assay [3], in assay [4], in assay [5] and in assay [6]. For the same compound, the result (in [7]; in [8]; with HGF (gene 3082); in assay [9]; in assay [10]; in [11]) was inactive. In addition, the result in [12], in [13], in assay [14], in assay [15], in [16] and in assay [17] was inactive. Besides, the outcome in [18] and in assay [19] was inactive.
Consider `CC1(C)NC(=O)NC1=O`, for which the compound was classed as inactive in assay [1], in assay [2], in assay [3], in assay [4], in [5] and in assay [6]. Also, the outcome (in assay [7]; in [8]; with HGF (gene 3082); in assay [9]; in assay [10]; in [11]) was inactive. Further, the call in assay [12], in assay [13], in [14], in assay [15], in [16] and in [17] was inactive. In addition, the compound was classed as inactive in [18].
